From PubChem BioAssay (NCATS)
Records with an inconclusive call do not appear. Activity calls are given as the source filed them. Unless noted, the call rests on the fitted dose curve; in most records, active means well fitted curve in the direction sought with a large enough effect; inconclusive means small, poorly fitted or top-dose-only effect, or another doubt; inactive means no such curve, though single readings can be large; an effect the other way counts as inactive or inconclusive.

Columns and labels:
[1] = qHTS for Inhibitors of Plasmodium falciparum (DD2) proliferation (AID 504314);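 further: parasite DNA measured by SYBR Green fluorescence after red cell lysis; plate controls were DMSO vehicle for no effect and artemisinin wells for full effect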
Outline: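 Parasite proliferation measured as SYBR Green signal from Plasmodium DNA, mature erythrocytes lacking DNA. 72 h incubation, 37C; activity scaled between vehicle and 0.29 uM artemisinin, with correction from vehicle-only plates.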

[2] = qHTS for Inhibitors of Plasmodium falciparum (GB4) proliferation (AID 504315);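 further: 0% = DMSO vehicle and -100% = 0.29 µM artemisinin control; nearly all actives have a fitted effect of over 50% in size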
Outline: (§1)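 Parasite growth measured as SYBR Green DNA fluorescence (ex 485, em 535 nm) after overnight lysis following 72 h culture at 37 °C, 0.3% parasitemia, 2.5% hematocrit. Values normalized against DMSO and 0.29 uM artemisinin controls, with plate-stack correction.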

[3] = qHTS for Inhibitors of Plasmodium falciparum (7G8) proliferation (AID 504316);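 further: series mostly up to about 6.7 µM; 0% = DMSO vehicle and -100% = 0.29 µM artemisinin full kill; nearly all actives have a fitted effect of over 65% in size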
Outline: as §1

[4] = qHTS for Inhibitors of Plasmodium falciparum (CP250) proliferation (AID 504320);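 further: plate controls were DMSO vehicle for no effect and 0.29 µM artemisinin control for full effect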
Outline: as §1

[5] = molecular target: Atrial natriuretic peptide receptor 1 (Homo sapiens) (UniProt P16066); experiment: Natriuretic polypeptide receptor (hNpr1) antagonism - Pilot CMLD screen (AID 1347052; calls by dose curve;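 further: cGMP level read as GloSensor luciferase luminescence after agonist stimulation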; further: potency means the concentration at half of the fitted maximal effect;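 on activity change, negative = inhibition: HEK293 cells with hNpr1 stimulated by hNppA peptide at 0.1 nM; series mostly up to about 9.2 µM; on the % scale 0 is the no-effect control and ±100 the full control effect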)
[6] = molecular target: Cytochrome P450 2C9 (Homo sapiens) (UniProt P11712); experiment: qHTS Assay for Inhibitors and Substrates of Cytochrome P450 2C9 (AID 883); further: on the % scale 0 is the no-effect control and ±100 the full control effect; nearly all actives have a fitted effect of over 60% in size
Outline: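 CYP2C9 deoxyluciferin hydroxylation, 37C, 60 min with NADPH regeneration; 10nM enzyme, 100uM Luciferin-H (KM). Glo detection reagent stopped reaction; luminescence normalized to sulphaphenazole (57uM) full inhibition.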

[7] = molecular target: Cytochrome P450 3A4 (Homo sapiens) (UniProt P08684); experiment: qHTS Assay for Inhibitors and Substrates of Cytochrome P450 3A4 (AID 884); further: series mostly up to about 57 µM; on the % scale 0 is the no-effect control and ±100 the full control effect; nearly all actives have a fitted effect of over 50% in size
Outline: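 Luminescent readout of luciferin produced by CYP3A4 (20 nM) dealkylation of Luciferin-PPXE, 25 uM (its KM). NADPH-driven reaction ran 60 min at RT after 10 min compound preincubation; data scaled to 57 uM ketoconazole as 100% inhibition.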

[8] = molecular target: Cytochrome P450 2C19 (Homo sapiens) (UniProt P33261); experiment: qHTS Assay for Inhibitors and Substrates of Cytochrome P450 2C19 (AID 899); further: on the % scale 0 is the no-effect control and ±100 the full control effect; nearly all actives have a fitted effect of over 60% in size
Outline: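 In 50mM KPO4, the reaction held 5nM enzyme and KM-level (10uM) Luciferin-H EGE; it ran 60 min at 37C after NADPH regeneration and a 10 min compound preincubation. Luminescence values were scaled to 57uM ketoconazole as complete inhibition.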

[9] = molecular target: Cytochrome P450 3A4 (Homo sapiens) (UniProt P08684); experiment: qHTS Assay for Activators of Cytochrome P450 3A4 (AID 885); further: nearly all actives have a fitted effect of over 65% in size
Outline: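 Human CYP3A4 dealkylates Luciferin-PPXE to luciferin, which luciferase detection converts to light. Substrate was at its KM (25uM), buffer 200mM KPO4, reaction 60 min at RT.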

[10] = qHTS for Inhibitors of Plasmodium falciparum (HB3) proliferation (AID 504318);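 further: 0% = DMSO vehicle and -100% = artemisinin control; nearly all actives have a fitted effect of over 60% in size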
Outline: as §1

Sequence of Atrial natriuretic peptide receptor 1 (Homo sapiens) (P16066 whole entry, looked up): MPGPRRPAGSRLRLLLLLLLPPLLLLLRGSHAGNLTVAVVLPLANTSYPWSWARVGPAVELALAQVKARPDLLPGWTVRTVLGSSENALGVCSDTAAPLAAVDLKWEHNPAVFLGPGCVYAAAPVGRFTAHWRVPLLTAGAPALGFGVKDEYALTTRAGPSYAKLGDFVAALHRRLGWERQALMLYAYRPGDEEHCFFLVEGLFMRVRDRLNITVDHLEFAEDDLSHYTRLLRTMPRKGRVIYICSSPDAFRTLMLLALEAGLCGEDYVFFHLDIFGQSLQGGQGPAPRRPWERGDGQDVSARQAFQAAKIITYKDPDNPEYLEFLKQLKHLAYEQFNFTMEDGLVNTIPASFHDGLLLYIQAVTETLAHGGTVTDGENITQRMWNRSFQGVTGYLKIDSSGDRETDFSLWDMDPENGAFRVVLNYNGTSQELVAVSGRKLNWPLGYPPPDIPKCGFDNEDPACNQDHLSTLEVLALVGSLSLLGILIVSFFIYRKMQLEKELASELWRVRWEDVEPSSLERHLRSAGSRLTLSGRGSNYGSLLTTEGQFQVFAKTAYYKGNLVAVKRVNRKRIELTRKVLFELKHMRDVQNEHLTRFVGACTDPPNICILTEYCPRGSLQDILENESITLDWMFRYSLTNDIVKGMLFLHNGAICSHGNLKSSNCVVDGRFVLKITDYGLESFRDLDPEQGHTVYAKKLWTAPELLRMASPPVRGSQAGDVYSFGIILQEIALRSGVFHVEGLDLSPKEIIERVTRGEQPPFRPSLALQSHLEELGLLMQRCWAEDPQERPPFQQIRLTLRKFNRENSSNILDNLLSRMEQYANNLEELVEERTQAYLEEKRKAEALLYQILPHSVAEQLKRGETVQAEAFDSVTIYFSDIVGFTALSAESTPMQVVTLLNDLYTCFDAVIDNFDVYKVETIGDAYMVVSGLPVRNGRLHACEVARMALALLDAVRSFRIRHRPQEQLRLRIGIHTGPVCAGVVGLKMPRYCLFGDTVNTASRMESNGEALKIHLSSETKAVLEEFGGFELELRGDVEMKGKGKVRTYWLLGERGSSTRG
Sequence of Cytochrome P450 3A4 (Homo sapiens) (P08684 whole entry, looked up): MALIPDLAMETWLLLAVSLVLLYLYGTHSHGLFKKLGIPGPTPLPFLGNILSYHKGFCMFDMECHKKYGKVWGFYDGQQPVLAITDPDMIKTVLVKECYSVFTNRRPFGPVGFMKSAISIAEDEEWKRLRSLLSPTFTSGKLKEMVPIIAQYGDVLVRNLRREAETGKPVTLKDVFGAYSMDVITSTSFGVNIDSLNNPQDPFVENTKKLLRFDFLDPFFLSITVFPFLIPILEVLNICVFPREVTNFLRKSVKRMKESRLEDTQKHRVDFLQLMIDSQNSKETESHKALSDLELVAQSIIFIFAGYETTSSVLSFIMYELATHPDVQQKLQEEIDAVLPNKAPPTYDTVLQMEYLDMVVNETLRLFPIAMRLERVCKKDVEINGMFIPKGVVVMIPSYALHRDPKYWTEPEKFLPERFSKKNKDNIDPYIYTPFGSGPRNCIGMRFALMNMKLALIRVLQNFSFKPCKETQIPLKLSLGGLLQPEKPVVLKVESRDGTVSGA
Sequence of Cytochrome P450 2C9 (Homo sapiens) (P11712 whole entry, looked up): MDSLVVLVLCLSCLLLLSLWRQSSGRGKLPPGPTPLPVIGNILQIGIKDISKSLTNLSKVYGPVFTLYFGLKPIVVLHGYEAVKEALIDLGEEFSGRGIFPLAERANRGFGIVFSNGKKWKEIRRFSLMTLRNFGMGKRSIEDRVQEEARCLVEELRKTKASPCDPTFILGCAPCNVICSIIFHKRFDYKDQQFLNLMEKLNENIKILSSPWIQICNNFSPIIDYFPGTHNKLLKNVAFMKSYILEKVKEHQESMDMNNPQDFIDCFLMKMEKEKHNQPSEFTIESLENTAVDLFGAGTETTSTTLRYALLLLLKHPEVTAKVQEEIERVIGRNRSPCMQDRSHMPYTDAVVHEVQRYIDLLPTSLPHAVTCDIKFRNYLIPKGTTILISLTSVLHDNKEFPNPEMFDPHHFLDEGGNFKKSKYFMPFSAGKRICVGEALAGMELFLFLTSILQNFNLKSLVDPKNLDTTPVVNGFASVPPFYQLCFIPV
Sequence of Cytochrome P450 2C19 (Homo sapiens) (P33261 whole entry, looked up): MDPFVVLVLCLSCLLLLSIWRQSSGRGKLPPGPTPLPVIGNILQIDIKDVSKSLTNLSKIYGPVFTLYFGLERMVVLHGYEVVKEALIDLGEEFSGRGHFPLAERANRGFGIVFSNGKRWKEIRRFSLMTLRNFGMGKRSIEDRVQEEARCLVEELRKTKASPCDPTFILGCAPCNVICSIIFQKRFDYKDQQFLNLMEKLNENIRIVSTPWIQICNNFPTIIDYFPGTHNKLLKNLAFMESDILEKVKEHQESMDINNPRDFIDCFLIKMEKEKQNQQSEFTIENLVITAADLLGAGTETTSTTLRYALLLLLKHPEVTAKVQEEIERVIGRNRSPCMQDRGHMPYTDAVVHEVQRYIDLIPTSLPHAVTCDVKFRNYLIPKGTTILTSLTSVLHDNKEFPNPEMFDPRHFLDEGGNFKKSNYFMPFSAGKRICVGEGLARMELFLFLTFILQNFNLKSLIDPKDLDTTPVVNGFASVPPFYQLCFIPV

COC(=O)N[C@@H](c1cccc(C)c1)[C@@H](C)[N+](=O)[O-]
inactive: Potency [1] | Potency [2] | Potency [3] | Potency [4] | Potency [5]

COC(=O)C(c1ccc(OC)c(OC)c1)C1c2ccccc2C=C(C)N1C(=O)OC (centres undefined)
inactive: Potency [1] | Potency [2] | Potency [3] | Potency [4] | Potency [5]

C[C@H]1Cc2c(COc3ccccc3)nc3c(c2CO1)CN(C(=O)C1CCCCC1)CC3
inactive: activity, negative = inhibition [1] -0.952% [at 1.12 µM] | Potency [2] | Potency [3] | Potency [4] | Potency [5]

CCCCCCCC1=CC2=CC(=O)C(C)(O)C(=O)C2=CN1CCCC (centres undefined)
inactive: activity change, negative = inhibition [6] 13.4% [at 11.4 µM] | activity change, negative = inhibition [7] -26.9% [at 11.4 µM] | activity, negative = inhibition [8] 80.9% [at 11.4 µM]

C[C@H]1COC(=O)[C@H](Cc2ccccc2)NC(=O)[C@@H](C)COC(=O)[C@H](Cc2ccccc2)NC1=O
inactive: activity change, positive = activation [9] -42.5% [at 11.4 µM]

COC(=O)[C@H](COC(C)(C)C)NC(=O)O[C@@H]1C(=O)c2cc(OC)ccc2O[C@H]1c1cccc(OC)c1
inactive: Potency [1] | Potency [2] | Potency [10] | Potency [4] | Potency [5]

CC(C)OC(=O)[C@@H]1CC[C@H](C)[C@@H](CCC[C@@H]2CC=C[C@H](CC#N)O2)O1
inactive: Potency [1] | Potency [2] | Potency [10] | Potency [4] | Potency [5]

C=CCN1C(=O)CC[C@@]23C1=NC(C(=O)OC)=C(C(=O)OC)[C@@H]2N(CC=C)c1ccccc13
active: Potency [5] 2370 nM
inactive: Potency [1] | Potency [2] | Potency [10] | Potency [4]

COC(=O)[C@@]1(C=C[C@@H](C)[C@H](OC)c2ccccc2Br)[C@@H]2OCCC[C@@H]21
inactive: Potency [1] | Potency [2] | Potency [10] | Potency [4] | Potency [5]

COC[C@@H](O)[C@H]1OCc2cc(OC)ccc2[C@H]1C=Cc1ccccc1
inactive: Potency [1] | Potency [2] | Potency [10] | Potency [4] | Potency [5]

C=CC[C@@]1(C(=O)OC)C=C[C@@H](C)[C@H](c2ccccc2Br)N1C(=O)C(F)(F)F
inactive: Potency [1] | Potency [2] | Potency [10] | Potency [4] | Potency [5]

COc1ccc2c(c1)[C@@]1(OCCC=C[C@@H]1C)C(=O)N2Cc1ccc(Br)cc1
inactive: Potency [1] | Potency [2] | Potency [10] | Potency [4] | Potency [5]

COc1ccc2c(c1)C(=O)[C@H](OC(=O)Nc1cc(OC)c(OC)c(OC)c1)[C@@H](c1ccc(OC)c(Br)c1)O2
inactive: Potency [1] | Potency [2] | Potency [10] | Potency [4] | Potency [5]

CCOC(=O)CN1C(=O)NC(c2cccs2)C(C(=O)OC)=C1C (centres undefined)
inactive: Potency [1] | Potency [2] | Potency [10] | Potency [4] | Potency [5]
